In PubChem BioAssay (NCI):
The panel holds about 83,000 compounds, 20% with a hit somewhere; the sample as a whole holds those more often.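 Testing used 96-well plates and a 48-hour single-concentration exposure. Example: -40 means 40% of the starting cells died.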 Unmarked numbers belong to inactive results. Activity calls are given as the source filed them. The calls were made as follows: active = growth percent below 10; inactive = the rest.

system: HL-60(TB) leukemia; assay: NCI-60 one-dose screen, 48 h (100 = growth as untreated, 0 = no growth, -100 = all killed); conditions: 10 µM unless noted

Structure (SMILES)	growth
COc1ccc(/C=C2\CS(=O)(=O)C/C(=C\c3ccc(OC)cc3)C2=O)cc1	-29.8% (active)
CN1C(=O)NC(Cc2c[nH]c3c(Cl)cccc23)C1=O (stereo not drawn)	98.6%
O=C(N/N=C/c1ccccc1Cl)c1ccccc1Nc1ccnc(C(F)(F)F)c1	-20.1% (active)
Cc1ccc(N=Nc2ccccc2)cc1	85.8%
CC(C)=CC[C@@H]1CC2(CC=C(C)C)C(=O)C(OC3(C(=O)c4ccccc4)C(=O)C4(CC=C(C)C)C[C@@H](CC=C(C)C)C(C)(C)C(CC=C(C)C)(C4=O)C3=O)(C(=O)c3ccccc3)C(=O)C(CC=C(C)C)(C2=O)C1(C)C (stereo partly drawn)	-47.7% (active)
COc1cccc(-c2nn(-c3ccccc3)cc2-c2ccnc(NCCNC(=O)c3ccccc3)c2)c1	25.2%
CC(=O)c1ccc(Cc2ccc(C(C)=O)s2)s1	86.5%
CCOC(=O)c1c(NC(=S)Nc2ccc([N+](=O)[O-])cc2)sc2c1CCCCC2	70.5%
COc1ccc(-c2cc(/C=C3\C(=O)Nc4ccc(OC)cc43)[nH]n2)cc1	-0.36% (active)
C[N+](C)(CCOC(c1ccccc1)c1ccccc1)CC(=O)OCc1ccccc1	100%
C#CCOc1cccc(-c2ncnc3cc(NC(=O)C=C)ccc23)c1	16.9%
CCOC(=O)c1ccc2c(c1)[n+](=O)c(C(C)=O)c(C(F)(F)F)n2[O-]	-65.9% (active)
Cc1ccccc1-n1nnc(C(=O)Nc2ccc(-c3ccccc3)cn2)c1C	28.8% [50 µM]
